Screens: PubChem, Buhrlage Lab, Dana-Farber Cancer Institute and Novartis Institutes for BioMedical Research (Cambridge, Mass)
USP28 block = inhibitors of human USP28 deubiquitinase. Ubiquitin carboxyl-terminal hydrolase 28 (Homo sapiens), Q96RU2. purified USP28, Ub-rhodamine cleavage fluorescence, 30 min. inhibition, % at 25 µM. 3% of 47,000 active. AID 1645857, 2021
Target sequence (Q96RU2 whole entry, looked up): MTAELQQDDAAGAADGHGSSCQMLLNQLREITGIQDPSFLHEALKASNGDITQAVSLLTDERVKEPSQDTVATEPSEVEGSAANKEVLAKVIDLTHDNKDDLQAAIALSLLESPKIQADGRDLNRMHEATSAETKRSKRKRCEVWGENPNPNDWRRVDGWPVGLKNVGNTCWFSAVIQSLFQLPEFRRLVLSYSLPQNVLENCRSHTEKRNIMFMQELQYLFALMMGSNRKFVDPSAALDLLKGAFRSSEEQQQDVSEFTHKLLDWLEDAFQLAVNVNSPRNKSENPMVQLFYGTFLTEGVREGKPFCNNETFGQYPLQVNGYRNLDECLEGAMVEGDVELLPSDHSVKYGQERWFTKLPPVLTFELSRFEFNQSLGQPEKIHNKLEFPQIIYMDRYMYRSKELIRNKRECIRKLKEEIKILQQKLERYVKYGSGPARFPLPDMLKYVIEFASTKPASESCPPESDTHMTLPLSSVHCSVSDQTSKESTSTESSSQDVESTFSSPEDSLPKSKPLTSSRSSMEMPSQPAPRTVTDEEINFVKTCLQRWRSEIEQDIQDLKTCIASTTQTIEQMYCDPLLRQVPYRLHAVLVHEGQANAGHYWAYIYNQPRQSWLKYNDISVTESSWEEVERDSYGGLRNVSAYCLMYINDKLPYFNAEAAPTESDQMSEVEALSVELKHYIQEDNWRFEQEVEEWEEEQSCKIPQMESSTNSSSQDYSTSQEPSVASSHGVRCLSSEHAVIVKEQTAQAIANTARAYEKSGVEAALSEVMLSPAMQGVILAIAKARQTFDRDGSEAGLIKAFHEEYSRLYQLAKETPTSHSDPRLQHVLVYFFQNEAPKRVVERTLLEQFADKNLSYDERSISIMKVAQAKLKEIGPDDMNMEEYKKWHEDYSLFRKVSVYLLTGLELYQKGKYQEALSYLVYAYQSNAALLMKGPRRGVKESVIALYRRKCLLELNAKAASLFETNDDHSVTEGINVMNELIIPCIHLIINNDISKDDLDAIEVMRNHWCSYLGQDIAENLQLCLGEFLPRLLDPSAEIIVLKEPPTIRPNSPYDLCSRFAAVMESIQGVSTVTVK
USP30 block = inhibitors of human USP30 deubiquitinase | inhibition, % at 25 µM | 5.3% of 47,000 active | purified USP30, Ub-rhodamine cleavage fluorescence | Ubiquitin carboxyl-terminal hydrolase 30 (Homo sapiens), Q70CQ3
* marks the source's active call; other numbers are inactive results; i = inactive. Hits are enriched below; roughly 7% of the tested compounds scored in any of these assays. Rule as the data show it: active = inhibition above about 30%; inactive = the rest.

SMILES | USP28 block | USP30 block
CCn1nc(C)c(CNC2CCN(c3ccc(C(=O)NCc4ccc5c(c4)OCO5)cc3)CC2)c1C | -1 | -19
Cc1ccc(Cn2ccc3nc(N4CCOCC4)ncc3c2=O)cc1 | -8 | -9
O=C(CSc1ncccc1C(=O)N1CCC(Cc2ccccc2)CC1)Nc1ccc(Cl)cc1 | 0 | -3
CCn1nccc1C1CCCN1S(=O)(=O)c1ccc2c(c1)OCCO2 (stereo not given) | 0 | 8
Cc1nn(-c2cccc(F)c2)c2c1C(C(=O)c1ccc(Cl)s1)CC(=O)N2 (stereo not given) | 0 | 50*
Cc1cccc(CNS(=O)(=O)c2ccc(-c3cc(C)no3)s2)c1 | 16 | 29
CCC(=O)Nc1nc2cc(NC(=O)Nc3cc(C)cc(C)c3)ccc2s1 | 26 | 48*
O=C(/C=C/c1ccc(OCc2ccccc2)cc1)N1CCN(C(c2ccccc2)c2ccccc2)CC1 | -18 | -27
CC(=O)C1=C(O)[C@]2(O)C(=O)c3c(c(C)c4ccc(C)c(O)c4c3O)C[C@H]2[C@@H](N)C1=O | 61* | -37
O=C1c2cccc(OCc3ccc(Cl)cc3)c2CCN1Cc1cccnc1 | 23 | 32*
O=C(c1cc(=O)nc2sc(N3CCCCCC3)nn12)N1CCCCCC1 | 3 | 9
COCCN1C(=O)C[C@@H]2[C@H]1CCN2C(=O)c1ccoc1C | 16 | 22
O=C(CN1CCC2(CC1)N=C(c1ccc(F)cc1)C(=O)N2)Nc1ccc(F)c(F)c1 | 12 | 44*
O=C(C[C@@H]1CCN2C[C@@H]1CCCOc1ccccc1CN(C(=O)COc1ccccc1)CC2=O)N1CCOCC1 | 55* | 79*
CC(NC(=O)CSc1nnc(C2CC2)n1Cc1ccccc1)c1ccco1 (stereo not given) | -4 | -54
O=C(CN1CCN(CCCc2c[nH]c3ccc(F)cc23)CC1)Nc1ccccc1 | -12 | -24
CC1CCc2c(sc3ncnc(NC4CCN(CC(N)=O)CC4)c23)C1 (stereo not given) | -246 | i
COc1ccc(CN2CCC(N3CCc4ccccc4C3)CC2)cc1 | 7 | 17
CC(C)Cn1cnc2c1c(=O)n(CC(=O)NCCc1ccc(F)cc1)c(=O)n2Cc1ccccc1 | 12 | 43*
COc1ccc(C2c3c(C)nn(-c4ccccc4C)c3N=C3N(C(C)=O)c4ccccc4N32)cc1 (stereo not given) | 0 | -48
Cc1ccc(C(=O)NCCc2nc(-c3ccc4c(c3)OCO4)n[nH]2)cc1F | 16 | 69*
O=C1c2ccccc2S(=O)(=O)N1Cc1ccc2nonc2c1 | 37* | 15
CC(CCc1ccccc1)NCc1c(C(=O)O)n(Cc2ccc(F)cc2)c2ccccc12 (stereo not given) | 34* | 4
Cc1ccc(Nc2nc(N3CCN(c4ccc(F)cc4)CC3)nc3c2cnn3C)cc1 | 10 | 31*
CCN(CC)S(=O)(=O)c1ccc(N)c(NC(=O)c2cc(-c3ccc(Br)cc3)nc3ccccc23)c1 | -2 | 2
SMILES | USP28 block | USP30 block
CC(C)CCn1c(=O)c2ccccc2n2c(CCC(=O)NCc3ccc4c(c3)OCO4)nnc12 | 7 | 3
O=C(O)CCc1ccc(-c2ccccc2)n1CC(=O)Nc1ccccc1 | -9 | -31
Cc1nc2cc(C(=O)NCCC3=CCCCC3)ccc2n1-c1cccc(F)c1 | 40* | 73*
CN1CCC(N(C(=O)c2ccc(Cl)cc2Cl)C2CCN(C)CC2)CC1 | -12 | -17
CCOC(=O)c1ccc(NC(=O)CSc2nnc(CNC(=O)c3cccs3)o2)cc1 | 4 | 18
CC(NCC(=O)N1CCC(Cc2ccccc2)CC1)c1ccccc1 (stereo not given) | 5 | 17
COc1cccc(CNC(=O)CCCCCn2c(=O)[nH]c3ccccc3c2=O)c1 | 12 | 41*
O=C(COc1cccc(F)c1)N1CCSc2ccccc21 | 25 | 15
Cc1cc2nc(NC(=O)NC3CCCCC3)sc2cc1C | 14 | 36*
Cc1cccc2cc(CN(Cc3ccc4c(c3)OCO4)C(=O)NCc3ccccc3)c(=O)[nH]c12 | 23 | 36*
Cc1cccc(CSC2=NS(=O)(=O)c3ccccc3N2)c1 | 14 | 8
CCOC(=O)C1CCCN(c2ncnc3sc4c(c23)CCC4)C1 (stereo not given) | 2 | -32
CC(=O)O[C@@H]1OC(=O)[C@](C)(C(C)=O)[C@@H]1C | 11 | 33*
CCc1cc(=O)n(CC(=O)NCc2ccc(F)cc2)c(N2CCOCC2)n1 | 6 | 31*
O=[N+]([O-])c1ccc2c(c1)nc1n2CCN(Cc2ccco2)C1 | 43* | 42*
CN(CCc1ccccc1)c1nccc(N2CCN(C(=O)c3ccccc3N3CCOCC3)CC2)n1 | -2 | 1
CCC(C(=O)C(C)C(O)C(C)CCc1ccc(C)c(O)c1C(=O)O)C1OC(CC)(C2CCC(O)(CC)C(C)O2)CC1C (stereo not given) | 41* | 55*
O=C(c1scc2c1CCCC2)N1CCN(c2ccccc2O)CC1 | 4 | 6
O=C(Nc1ccc(-c2noc(CCc3ccccc3)n2)cc1)c1ccccc1F | 9 | 1
O=C(Nc1ccccc1Cl)N1CC[C@@H]2NS(=O)(=O)c3ccccc3O[C@H]2CC1 | -3 | -7
CCCOc1ccc(C(F)(F)F)cc1NS(=O)(=O)c1ccc([N+](=O)[O-])cc1 | 5 | 7
CCc1ccc(NC(=O)Cn2cc(S(=O)(=O)N3CCCC3)ccc2=O)cc1 | -7 | -8
O=C(C1CCN(Cc2ccc(F)cc2)CC1)N1CCN(c2ccccc2F)CC1 | 0 | -3
COc1ccc(C)cc1CCNC(=O)c1cc(C2CC2)nc2c1cnn2C(C)C | 19 | 6
Clc1ccc(Cn2c(C3CCCO3)nc3ccccc32)cc1 (stereo not given) | 14 | 14
SMILES | USP28 block | USP30 block
Cc1ccc(C(=O)C2CC(=O)Nc3c2c(C)nn3-c2ccc(C)c(C)c2)s1 (stereo not given) | 12 | 50*
O=C(CCc1nnc2n(Cc3ccccc3)c(=O)c3ccccc3n12)N1CCC(Cc2ccccc2)CC1 | 22 | 38*
O=C(Nc1ccc(S(=O)(=O)N2CCCC2)cc1)c1ccccc1C(F)(F)F | -5 | -8
COc1ccc(C(=O)N2CCC(c3ccnc4cc(C)nn34)CC2)cn1 | -10 | 0
CN(C)C(=O)CNC(=O)c1ccc2onc(-c3coc(-c4ccccc4)n3)c2c1 | 16 | 29
O=C1CC(C(=O)Nc2ccc3c(c2)OCO3)N=C(Nc2ccc(F)cc2)N1 (stereo not given) | 6 | 16
COc1cc(-c2cc(-c3ccccc3Br)nc(N)c2C#N)cc(OC)c1OC | -22 | -40
O=c1c(-c2nc(C3CC3)no2)cccn1Cc1noc(-c2ccccc2F)n1 | -10 | -127
Cn1nc(C2CCCN(C(=O)CCc3ccccc3F)C2)c2nccnc21 (stereo not given) | 0 | -3
COc1ccccc1N1CCN(C(=O)/C=C/c2ccc(OCc3ccc(Cl)cc3Cl)cc2)CC1 | 5 | 31*
Cc1cccc(NC(=O)Cn2ccc3ccc(-c4nnc(C)o4)cc32)n1 | -6 | -31
O=C1NCC2(C/C=C/CCOc3ccccc31)CCN(C(=O)c1ccnc(N3CCCC3)c1)CC2 | 72* | 88*
CC(=O)Nc1ccc(S(=O)(=O)N2CCC(N3CCN(c4ccc(F)cc4)CC3)CC2)cc1 | 2 | 13
Cc1nc(SCc2ccc(C(=O)O)cc2)nc2c1CCCC2 | 14 | 17
CN(C)c1ccc(C(CNC(=O)c2ccccc2OCc2ccc(F)cc2)c2c[nH]c3ccccc23)cc1 (stereo not given) | 20 | 19
